C8 TRAIL sens: sensitizes caspase-8 expressing cells to TRAIL; NB7+C8 cells + TRAIL, ATPlite viability luminescence; inhibition (viability loss, TRAIL sensitization), % at 10 µM; 360,000 tested, 1% active;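 active = compounds causing at least 50% loss of cell viability in the single-dose screen, relative to plate controls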
PPC-1+TRAIL kill: kills PPC-1 cancer cells in the presence of TRAIL; 220,000 tested, 0.41% active; PPC-1 cells + TRAIL, ATPLite viability luminescence; cell killing (% activity), % at 4 µM or 5 µM;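 active = cell killing above 50% in the first pass at 4 µM, then a duplicate retest at 5 µM averaging 50% or more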;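 note: plate controls were cells with TRAIL plus DMSO for no effect and medium-only wells lacking cells for full effect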
SENP7 block: SENP7 protease inhibition; Q9BQF6; inhibition, % at 5 µM; recombinant SENP7, Z-RLRGG-aminoluciferin luminescence, 40 min; 330,000 tested, 1.5% active;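 active = inhibition above about 50% at the single test dose, limit read from the data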;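 note: plate controls were DMSO with enzyme for no effect and no enzyme buffer wells for full effect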
SENP6 block: blocks the human protease SENP6; Q9GZR1; Recombinant SENP6 catalytic domain, aminoluciferin luminescence; inhibition, % at 10 µM; 330,000 tested, 1.8% active; AID 2599;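 active = inhibition above about 50% at the single tested dose, limit read from the data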;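 note: plate controls were DMSO wells with enzyme for no effect and DMSO wells lacking enzyme for full effect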
SENP8 block-1: inhibitors of human SENP8 protease; AID 602440; recombinant SENP8, Nedd8 substrate fluorescence; inhibition, % at 20 µM; 360,000 tested, 0.64% active; Q96LD8; in the data active = inhibition mostly above about 40%, no sharp cut-off; inactive = mostly below about 27%
Target sequence (Q96LD8 whole entry, looked up): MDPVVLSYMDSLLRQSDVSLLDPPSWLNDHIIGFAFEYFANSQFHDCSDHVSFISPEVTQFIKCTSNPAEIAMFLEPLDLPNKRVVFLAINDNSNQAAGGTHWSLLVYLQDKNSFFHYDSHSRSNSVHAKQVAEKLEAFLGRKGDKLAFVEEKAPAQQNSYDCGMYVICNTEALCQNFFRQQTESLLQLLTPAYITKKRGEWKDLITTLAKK
SENP8 block-2: SENP8 protease inhibition; Q96LD8; purified SENP8, Z-RLRGG-aminoluciferin cleavage, luminescence; inhibition, % at 10 µM; 330,000 tested, 1.2% active; AID 2540; in the data active = inhibition above about 50%
PPC1 cytotox: PPC-1 cell cytotoxicity. cytotoxicity, % at 5 µM. shares compounds with PPC-1+TRAIL kill. 1,200 tested, 50% active. AID 1447. PPC-1 viability, ATPlite luminescence, overnight;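 active = reconfirmed compounds whose average cytotoxicity reaches 50% or more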;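 note: 0% = DMSO-treated cells and 100% = wells holding medium but no cells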
Numbers without * were called inactive; . = no result given. This is a sample that favours compounds with a hit; in the whole collection about 3% have one here.

SMILES	C8 TRAIL sens	PPC-1+TRAIL kill	SENP7 block	SENP6 block	SENP8 block-1	SENP8 block-2	PPC1 cytotox
O=C(Cc1ccc(OCc2ccccc2)cc1)NCc1ccc2c(c1)OCO2	11	.	.	.	7	.	.
O=C(Nc1ccccn1)c1ccc(C(=O)Nc2ccccn2)cc1	16	.	4	13	8	-10	.
Oc1ccccc1/C=N/NC1=NCCCCC1	16	20	-9	3	-112	-9	.
CN=C(NC1CCCCC1)c1ccc([N+](=O)[O-])cc1	4	.	-9	1	19	0	.
C=CCC(NC(=O)N(C)C)(C(C)=O)C(=O)OC (configuration not stated)	9	.	.	.	25	.	.
COc1ccc(-c2cc(C(=O)N3CCN(c4ccccn4)CC3)c3ccccc3n2)cc1	58*	51*	.	.	-302	.	53*
CC(C)(C)C1=C(C#N)C(c2cc3c(cc2Br)OCO3)C(C#N)=C(N)O1 (configuration not stated)	-7	-10	2	-14	23	-5	4
CCOC(=O)[C@]12CCCC=C1N(CCc1ccc(OC)c(OC)c1)C(=O)[C@H](CC(=O)N1CCCC1)C2	-7	.	.	.	34	.	.
Cc1cccc(NS(=O)(=O)c2ccc(Br)s2)n1	3	15	-3	-1	-16	-5	6
Cc1ccc(C(=O)Nc2ncccc2C)cc1S(=O)(=O)N1CCCCC1	11	.	2	2	3	7	.
C=CCN=C1S/C(=C\N(C)C)C(=O)N1S(=O)(=O)c1ccc(C)cc1	-7	.	-13	-4	24	-12	.
C/C(=N\Nc1cccc2cccnc12)c1ccc[nH]1	41	50	57*	30	36	75*	49
O=[N+]([O-])c1cccc(CSc2nc3ccccc3[nH]2)c1	-3	24	-5	-17	21	-14	.
CCCCC(=O)Nc1cc2nn(-c3ccc(OC)cc3)nc2cc1C	-21	14	-11	-50	-320	-3	.
COc1ccc(/C(N)=N/OC(=O)c2cccc([N+](=O)[O-])c2)cc1	10	7	11	5	24	-6	.
CCOc1cc2c(cc1/C=C/c1noc(C)c1[N+](=O)[O-])OC(C)C2 (configuration not stated)	-4	.	-2	-2	-4	2	.
COc1ccccc1C(=O)N(Cc1ccc(Cl)cc1)C1CCS(=O)(=O)C1 (configuration not stated)	-4	.	2	-5	11	4	.
O=C1c2cccc3c([N+](=O)[O-])ccc(c23)C(=O)N1Cc1cccnc1	2	26	.	.	-383	.	14
C=CCN1C=C2C(=O)C(C)(OC(=O)c3cnc4ccccc4n3)C(=O)C=C2C=C1/C=C/COC (configuration not stated)	1	.	2	10	-19	7	.
NS(=O)(=O)c1cccc(NC(=S)NCc2ccc3c(c2)OCO3)c1	-5	9	-2	-3	22	-11	0
CC1(C)CC(=O)C=C(c2ccc(-c3cnc4ccccc4c3)cc2)C1=O	29	.	.	.	7	.	.
C/C(=N\NC(=O)c1ccc(O)cc1)c1ccc2c(c1)OCCO2	0	.	3	-9	7	-1	.
O=C(CN1C(=O)c2ccccc2S1(=O)=O)c1ccc2c(c1)OCCCO2	91*	86*	-6	-2	17	18	86*
COc1cc(CN2CCNC(=O)C2CC(=O)N2CCCN(C(C)=O)CC2)cc(OC)c1 (configuration not stated)	-7	.	-2	8	-7	-7	.
CC(C)(C)CNc1cc(N2CCCC2)ccc1[N+](=O)[O-]	2	7	-1	1	26	-5	.
Cc1[nH][nH]c(=O)c1N=Nc1ccc(F)cc1	7	.	12	9	31	6	.
CCOC(=O)c1nn(-c2ccc3c(c2)OCCO3)cc1O	54*	48	28	2	-370	20	49
COc1ccc(C(=O)Nc2nc3ccccc3s2)cc1OC	-2	.	15	21	-102	6	.
CCCCn1c(/C=N/Nc2nc3ccccc3[nH]2)nc2ccccc21	27	0	3	-12	26	-11	.
Cc1cc(=O)n2nc(N3CCCC(C(=O)N4CCN(c5ccccc5)CC4)C3)sc2n1 (configuration not stated)	8	1	8	-7	29	-2	31
